Bioassay records as filed in PubChem BioAssay.
The entries come from a sample that favours hits as a whole.
AmpC detergent – qHTS Inhibitors of AmpC Beta-Lactamase (assay with detergent). P00811. AmpC hydrolysis of nitrocefin, absorbance 480 nm, 0.01% Triton. Potency, µM (top dose mostly 114 µM), for the others: at the top dose activity change, negative = inhibition, actives largely listed as inhibitors. 370,000 compounds, 0.041% hits;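 further: 0% = no-compound wells and -100% = no-enzyme wells; nearly all actives have a fitted effect of over 25% in size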
Target sequence (P00811 whole entry, looked up): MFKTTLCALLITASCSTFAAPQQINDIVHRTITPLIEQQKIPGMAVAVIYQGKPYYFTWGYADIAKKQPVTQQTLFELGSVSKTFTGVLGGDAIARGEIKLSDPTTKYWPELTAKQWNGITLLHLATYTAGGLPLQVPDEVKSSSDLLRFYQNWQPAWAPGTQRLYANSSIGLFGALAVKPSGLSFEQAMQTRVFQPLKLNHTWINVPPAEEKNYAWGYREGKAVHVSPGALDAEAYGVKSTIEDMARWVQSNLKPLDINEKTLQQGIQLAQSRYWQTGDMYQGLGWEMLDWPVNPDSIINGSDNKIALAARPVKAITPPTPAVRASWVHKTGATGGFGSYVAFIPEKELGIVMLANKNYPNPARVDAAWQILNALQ
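20 mM phosphate pH 7.0 + 0.01% (detergent screen) or 0.0001% Triton X-100; 5.3 nM AmpC reagent; cpd preinc 15 min RT; nitrocefin (800 uM stock) to start; A480 q20 s × 4 min; Activity was normalised to no-enzyme and no-compound control wells.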
AmpC inh no detg – qHTS Inhibitors of AmpC Beta-Lactamase (assay without detergent). AmpC nitrocefin hydrolysis, absorbance 480 nm, 0.0001% Triton. Potency, µM (titrated, usually from 57.1 µM), inactives show top-dose activity change, negative = inhibition, usual class: inhibitors. 330,000 compounds, 0.52% hits. AID 485341, 2010;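 further: plate controls were no compound for no effect and no enzyme for full effect; nearly all actives have a fitted effect of over 20% in size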
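AmpC (5.3 nM in the dispensed reagent) in 20 mM phosphate pH 7.0 with 0.01% (detergent screen) or 0.0001% Triton X-100 was preincubated with compounds for 15 min at room temperature. Nitrocefin was then added from an 800 uM solution, and hydrolysis was followed at 480 nm.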
* marks the source's active call; other numbers are inactive results; ? = inconclusive; · = not tested or not shown; [ ] = dose if it differs, or a comment. The call rests on the fitted dose curve; in most records, active means well fitted curve in the direction sought with a large enough effect; inconclusive means small, poorly fitted or top-dose-only effect, or another doubt; inactive means no such curve, though single readings can be large; an effect the other way counts as inactive or inconclusive. Potency means the concentration at half of the fitted maximal effect.

SMILES	AmpC detergent	AmpC inh no detg
FC(F)(F)c1ccc(Cl)c(-n2c(-c3cc(-c4ccco4)[nH]n3)n[nH]c2=S)c1	3%	4µM*
Cc1ccc(/C=C/C(=O)c2ccccc2O)cc1	0%	-25%
COc1ccccc1NC(=O)C1CCN(S(C)(=O)=O)CC1	-10%	-24%
CC(CC1C(C#N)=C(N)OC2=C1C(=O)CCC2)c1ccccc1 (stereo not given)	2%	-30%
CC(C)CC1C(C#N)=C(N)OC2=C1C(=O)CC(c1ccccc1)C2 (stereo not given)	?	28µM*
CCOC(=O)C1CCN(C(c2cccs2)c2sc3nc(C)nn3c2O)CC1 (stereo not given)	?	22%
Cc1cc(C(=O)OCC(=O)NC2CCCC2)c2ccccc2n1	-8%	-22%
O=C(NCc1ccccc1)c1ccc(NC(=O)c2nsc3ccccc23)cc1	-8%	·
Cc1cc(O)c(C(=O)/C=C/c2ccc(Cl)cc2)c(=O)o1	-1%	25µM*
O=C(CC1SC(=O)N(c2ccccc2)C1=O)Nc1ccc(Cl)cc1 (stereo not given)	1%	-47%
COc1ccc(OC)c2c1sc(=NC(=O)c1cccc(N3C(=O)CCC3=O)c1)n2C	?	40µM*
Cc1ccc(-c2nnc3c(C(F)(F)F)nc4ccccc4n23)cc1	?	0.14µM*
O/N=C/c1ccccc1Oc1ccc(Cl)cc1	-6%	-33%
Cc1cccc(-c2noc(-c3cc(C(C)C)[nH]n3)n2)c1	4%	·
CC(=O)c1sc(NC(=O)c2c(-c3ccccc3)c(-c3ccccc3)nn(C)c2=O)nc1C	15%	·
C=CCN1C(=O)NC(=O)/C(=C/C=C/c2ccccc2)C1=O	5%	-28%
COC(=O)c1ccc(NC(=O)CC2C(=O)N(c3cccc(OC)c3)C(=O)N2Cc2cccc(OC)c2)cc1 (stereo not given)	21%	·
O=C(COc1ccc(F)cc1)Nc1nccs1	-11%	-12%
COc1cc(/C=C/C(=O)c2c(O)cc(C)oc2=O)cc(OC)c1O	-9%	0%
Cc1ccc(CNc2nc(-c3ccco3)nn2C(=O)c2ccccc2[N+](=O)[O-])cc1	-6%	·
O=C(CC1SC(=O)N(c2ccccc2)C1=O)Nc1ccc(Br)cc1 (stereo not given)	-6%	8.9µM*
Cc1ccc(-n2c(SCC(=O)N/N=C/c3c(C)nn(-c4ccccc4)c3C)nc3ccccc3c2=O)cc1	?	-21%
COC(=O)c1cc(=O)n(CCc2ccccc2)c(=Nc2ccc(F)cc2)s1	-15%	0.71µM*
O=C(Nc1ccc(F)cc1F)Nc1sccc1-c1nc2ccccc2s1	7%	7.9µM*
CCOC(=O)c1cc(-c2ccc(OC)cc2)n(CCC(=O)NCCc2ccc(OCC)c(OCC)c2)c1C	10%	·
SMILES	AmpC detergent	AmpC inh no detg
COC(=O)c1ccc(CN(c2ccccn2)S(=O)(=O)c2ccccc2)cc1	-7%	4%
O=C1CS(=O)(=O)N(Cc2cccc(F)c2)c2ccc(Br)cc21	12%	-48%
COc1ccc(-c2nnnn2CCc2ccccc2)cc1	3%	0.2µM*
CCC1=NN2C(=N)/C(=C\c3cccn3-c3c(C)cccc3C)C(=O)N=C2S1	?	-37%
O=C(Nc1ccc2nc(SCC(=O)N3CCOCC3)sc2c1)c1ccccc1Cl	-4%	·
COCCNc1cc(N2CCN(C3CCCCC3)CC2)c2noc3c2c1C(=O)c1ccccc1-3	14%	·
CC(C)Oc1cccc(C(=O)NC(=S)Nc2cccc(NC(=O)c3ccccc3Cl)c2)c1	-19%	3.2µM*
Cc1c(C(=O)Nc2cccc(F)c2)oc2c1-c1nn(Cc3c(F)cccc3Cl)cc1CC2	23%	·
Cc1cccc(-c2nnn3c2nc(NCc2ccccc2)c2ccccc23)c1	7%	·
COc1cccc(NC(=O)C(=O)NCC(c2cccnc2)N2CCN(c3ccccc3)CC2)c1 (stereo not given)	-2%	·
O=C(CNC(=O)c1cccc(Br)c1)N/N=C/c1cccs1	?	-28%
CCOC(=O)N1CCC(NC(=O)c2cnn(-c3cccc(F)c3)c2-n2cccc2)CC1	2%	·
Cc1ccc(Cl)cc1NS(=O)(=O)c1ccc2oc(=O)c3ncn(C)c3c2c1	-1%	·
CCOc1ccc(/C=N/NC(=O)c2c(C)n(C)c3ccc(OC)cc23)cc1	-3%	32µM*
COc1ccc(C2=NN(C(=O)CSc3nc4ncc(Cl)cc4[nH]3)C(c3ccco3)C2)cc1 (stereo not given)	?	-31%[11.4 µM]
CC(C)(C)c1ccc(C(=O)Nc2nnc(Cc3c[nH]c4ccccc34)s2)cc1	-3%	11µM*
Cc1nc(C/C(=N\Nc2ccccc2)c2ccc(O)cc2O)cs1	-5%	-56%
Cc1ccc(NC(=O)CSc2nc(O)c(Cc3ccccc3)c(=O)n2-c2ccccc2)cc1	-7%	11µM*
CCn1c(=S)sc2c(=O)n(CC(=O)Nc3ccc(C(C)=O)cc3)c(C)nc21	-6%	-28%
